Laboratory results published in PubChem BioAssay (NCATS).
Records with an inconclusive call do not appear. The source made the active and inactive calls. Calls follow the shape of the dose curve; as a rule, active = well fitted cell-killing curve with a large enough effect; inconclusive = small, poorly fitted or top-dose-only effect, or effect the other way; inactive = flat fitted curve, though single readings scatter. Where a SMILES comes first, the peptide text is derived from it. Bridges are numbered along the chain shown (N, C = ends). [ ]: non-standard residue; d: D form. NMeY = CN[CH](Cc1ccc(O)cc1)C(=O)O

Columns and labels:
Assay in all cases: Primary qHTS to identify gynecologic anti-cancer compounds using libraries of approved drugs and bioactive compounds (AID 1345084); also: nearly all actives have a fitted effect of over 55% in size
Conditions in all cases: Gynecologic cancer cell panel viability, ATPlite luminescence, 48 h; series mostly up to 57.5 µM
PA-1 = tested on: PA-1
Procedure, shortened: (§1)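 Luminescence from the ATPlite ATP-monitoring reagent indicates viable cell number; lower signal means cytotoxicity. Cells received compound 16 h after seeding and were exposed for 48 h across five concentrations.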

SKOV3 = tested on: SKOV3
Procedure, shortened: as §1

Tov-21-G = tested on: Tov-21-G
Procedure, shortened: as §1

Tov112D = tested on: Tov112D
Procedure, shortened: as §1
% is scaled to controls: 0 for no effect and ±100 for the full control effect.

Oc1ccc2nc(CN3CCC(Cc4ccccc4F)CC3)[nH]c2c1
inactive: Potency (PA-1) | Potency (SKOV3) | Potency (Tov-21-G) | Potency (Tov112D)

C[C@@H]1O[C@@H](O[C@H]2[C@H](O[C@H]3CC[C@@]4(C)C(CC[C@]5(C)C4CC=C4[C@@H]6CC(C)(C)CC[C@]6(C(=O)O[C@@H]6OC[C@H](O)[C@H](O)[C@H]6O[C@@H]6O[C@@H](C)[C@H](O[C@@H]7O[C@H](CO)[C@@H](O)[C@H](O)[C@H]7O)[C@H](O)[C@H]6O)[C@H](O)C[C@]45C)C3(C)C)O[C@H](CO)[C@@H](O[C@@H]3OC[C@@H](O)[C@H](O)[C@H]3O)[C@@H]2O)[C@H](O)[C@H](O)[C@H]1O (stereo partly drawn)
inactive: activity change, negative = cytotoxicity (PA-1) 4.23% [at 6.55 µM] | activity change, negative = cytotoxicity (SKOV3) -6.09% [at 6.55 µM] | activity change, negative = cytotoxicity (Tov-21-G) 2.71% [at 6.55 µM] | activity change, negative = cytotoxicity (Tov112D) -23.4% [at 6.55 µM]

CC(O)CO[C@@H]1O[C@H](CO)[C@@H](O)[C@H](O)[C@H]1O (stereo partly drawn)
inactive: Potency (PA-1) | Potency (SKOV3) | Potency (Tov-21-G) | Potency (Tov112D)

C[C@@H]1O[C@@H](O[C@H]2[C@H](O)[C@@H](O[C@@H]3O[C@H](CO)[C@@H](O)[C@H](O[C@@H]4O[C@H](CO)[C@@H](O)[C@H](O)[C@H]4O)[C@H]3O)[C@H](O[C@H]3CC[C@@]4(C)C(=CC[C@@H]5C4CC[C@@]4(C)C5C[C@@H]5OC6(CC[C@@](C)(CO[C@@H]7O[C@H](CO)[C@@H](O)[C@H](O)[C@H]7O)O6)[C@@H](C)[C@@H]54)C3)O[C@@H]2CO)[C@H](O)[C@H](O)[C@H]1O (stereo partly drawn)
inactive: activity change, negative = cytotoxicity (PA-1) -4.89% [at 6.55 µM] | activity change, negative = cytotoxicity (SKOV3) 5.85% [at 6.55 µM] | activity change, negative = cytotoxicity (Tov-21-G) -2.15% [at 6.55 µM] | activity change, negative = cytotoxicity (Tov112D) -2.67% [at 6.55 µM]

O=C(Nc1ccc(S(=O)(=O)Nc2ccccc2Cl)c(Cl)c1)c1ccccn1
inactive: Potency (PA-1) | Potency (SKOV3) | Potency (Tov-21-G) | Potency (Tov112D)

CC(C)C(=O)OC[C@H]1O[C@H](O[C@H]2O[C@H](CO)[C@@H](O)[C@H](O)[C@H]2O)[C@H](O)[C@@H](O)[C@@H]1O
inactive: Potency (PA-1) | Potency (SKOV3) | Potency (Tov-21-G) | Potency (Tov112D)

CC1=CC(=O)C(=C(C)C)CC2C1CCC2(C)O (stereo not drawn)
inactive: Potency (PA-1) | Potency (SKOV3) | Potency (Tov-21-G) | Potency (Tov112D)

CC[C@H]1OC(=O)[C@H](C)[C@@H](O[C@H]2C[C@@](C)(OC)[C@@H](O)[C@H](C)O2)[C@H](C)[C@@H](O[C@@H]2O[C@H](C)C[C@H](N(C)C)[C@H]2O)[C@](C)(O)C[C@@H](C)C(=O)[C@H](C)[C@H]2OC(=O)O[C@@]21C
inactive: Potency (PA-1) | Potency (SKOV3) | Potency (Tov-21-G) | Potency (Tov112D)

C=C1CCC2C(C)(C(=O)OC)CCCC2(C)C1CCC(C)CC(=O)O (stereo not drawn)
inactive: Potency (PA-1) | Potency (SKOV3) | Potency (Tov-21-G) | Potency (Tov112D)

COc1ccc(C(=O)C2CCN(CC(=O)N(Cc3nc4c(c(=O)[nH]3)COCC4)CC3CC3)CC2)cc1
inactive: Potency (PA-1) | Potency (SKOV3) | Potency (Tov-21-G) | Potency (Tov112D)

COC(=O)C[C@H]1C(C)(C)[C@H](OC(=O)C(C)C)[C@@]2(O)C(=O)[C@]1(C)C1CC[C@]3(C)C(CC(=O)O[C@H]3c3ccoc3)[C@]13O[C@@H]32 (stereo partly drawn)
inactive: Potency (PA-1) | Potency (SKOV3) | Potency (Tov-21-G) | Potency (Tov112D)

C[C@]12C=C[C@@]3(CCC4[C@](C)(CO)CCC[C@@]4(C)C3CC1)C2 (stereo partly drawn)
inactive: Potency (PA-1) | Potency (SKOV3) | Potency (Tov-21-G) | Potency (Tov112D)

CC1=C(COC2OC(CO)C(O)C(O)C2O)C(C(CO)C(=O)O)CC1 (stereo not drawn)
inactive: Potency (PA-1) | Potency (SKOV3) | Potency (Tov-21-G) | Potency (Tov112D)

CC(=O)O[C@@H](CO[C@@H]1O[C@H](CO)[C@H](O)[C@H](O)[C@H]1O)[C@]1(C)C=C2CC[C@@H]3C(C)(C)[C@@H](O)CC[C@@]3(C)[C@@H]2CC1
inactive: Potency (PA-1) | Potency (SKOV3) | Potency (Tov-21-G) | Potency (Tov112D)

CCC(C)C1NC(=O)C2CCCN2C(=O)C(NC(C)=O)C(C)OC(=O)C(Cc2ccc(OC)cc2)N(C)C(=O)C2CCCN2C(=O)C(C(C)C)NC1=O (stereo not drawn) (Ac-TPIVP[NMeY](Me); ester 1-C; configuration not given here)
inactive: Potency (PA-1) | Potency (SKOV3) | Potency (Tov-21-G) | Potency (Tov112D)

CN1CCc2nc(C(=O)N[C@@H]3C[C@@H](C(=O)N(C)C)CC[C@@H]3NC(=O)C(=O)Nc3ccc(Cl)cn3)sc2C1
inactive: Potency (PA-1) | Potency (SKOV3) | Potency (Tov-21-G) | Potency (Tov112D)

C=C[C@H]1[C@H](O[C@@H]2O[C@H](CO)[C@@H](O)[C@H](O)[C@H]2O)OC=C(C(=O)OC)[C@H]1CC(=O)O
inactive: Potency (PA-1) | Potency (SKOV3) | Potency (Tov-21-G) | Potency (Tov112D)
